Source: PubChem BioAssay (National Center for Advancing Translational Sciences (NCATS))
Eya2 inh: qHTS Assay for Inhibitors of the Phosphatase Activity of Eya2. recombinant Eya2, OMFP fluorescence dephosphorylation (OMFP is methylfluorescein phosphate). Potency, µM (series often up to 76.9 µM), without a hit: top-dose activity, negative = inhibition, usual class: inhibitors. 330,000 compounds, 0.006% hits
Target sequence (O00167 whole entry, looked up): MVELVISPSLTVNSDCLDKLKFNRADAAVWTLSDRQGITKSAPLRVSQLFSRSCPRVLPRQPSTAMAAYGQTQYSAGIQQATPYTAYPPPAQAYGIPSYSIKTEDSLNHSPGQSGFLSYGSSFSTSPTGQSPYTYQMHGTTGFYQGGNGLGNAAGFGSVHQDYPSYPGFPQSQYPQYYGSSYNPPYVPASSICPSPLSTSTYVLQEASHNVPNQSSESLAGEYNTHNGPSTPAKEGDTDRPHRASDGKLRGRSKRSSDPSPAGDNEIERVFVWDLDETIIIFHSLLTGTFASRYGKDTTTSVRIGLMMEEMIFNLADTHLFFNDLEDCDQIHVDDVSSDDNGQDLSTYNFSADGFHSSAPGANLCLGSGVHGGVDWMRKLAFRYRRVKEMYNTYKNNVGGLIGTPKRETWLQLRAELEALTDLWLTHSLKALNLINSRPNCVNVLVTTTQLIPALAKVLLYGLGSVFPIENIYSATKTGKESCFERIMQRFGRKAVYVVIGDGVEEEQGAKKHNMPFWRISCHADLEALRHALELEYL
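Eya2 protein (added as 0.2 uM solution) was preincubated with compound for 10 min at ambient temperature in 50 mM HEPES pH 7.5, 50 mM NaCl, 5 uM MgCl2, 0.05% BSA, 1 mM DTT. OMFP (added at 50 uM) then reacted 10 min; fluorescence read at 485/525 nm.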
GALK inh: qHTS Assay for Inhibitors of Human Galactokinase (GALK); Purified GALK, Kinase-Glo residual ATP luminescence; P51570; 270,000 compounds, 0.007% hits; AID 1868, 2009; Potency, µM (titrated, usually from 57.5 µM), for inactives: at the highest dose activity change, negative = inhibition, usual class: inhibitors
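5 nM enzyme, 35 uM ATP, 100 uM galactose, 20 mM HEPES pH8.0, 5 mM MgCl2; 1 h RT; residual ATP by Kinase-Glo Plus luminescence, qHTS format.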
TrxR1 substrate: qHTS Assay for Substrates of Mammalian Selenoprotein Thioredoxin Reductase 1 (TrxR1): qHTS; Thioredoxin reductase 1, cytoplasmic (Rattus norvegicus), O89049; purified TrxR1 substrate turnover, NADPH consumption readout; Potency, µM (top dose mostly 114 µM), for inactives: top-dose activity change, negative = substrate turnover; 390,000 compounds, 0.01% hits; AID 588456, 2011; note: nearly all actives have a fitted effect of over 50% in size
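Rat TrxR1, dispensed at 90 nM, was prereduced with 400 uM NADPH (final) for 5 min at ~22 deg C, then incubated with compound 15 min before 400 uM selenite. A first-read NADPH fluorescence drop versus no-compound background flagged substrates.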
TrxR1 inh: qHTS Assay for Inhibitors of Mammalian Selenoprotein Thioredoxin Reductase 1 (TrxR1): qHTS | Thioredoxin reductase 1, cytoplasmic (Rattus norvegicus), O89049 | recombinant rTrxR1, NADPH fluorescence consumption, selenite substrate | Potency, µM (series often up to 114 µM), for the others: at the top dose activity change, negative = inhibition, most hits filed as inhibitors | 390,000 compounds, 1% hits | AID 588453, 2011; note: nearly all actives have a fitted effect of over 65% in size
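Rat TrxR1 (90 nM in the dispensed reagent) was pre-reduced with 400 uM NADPH for 5 min at room temperature, then incubated with compound for 15 min. After 400 uM selenite was added, NADPH fluorescence (Ex 340/Em 450 nm) was followed for 8 min.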
USP2a inh: qHTS Assay for Inhibitors of Ubiquitin-specific Protease USP2a Using CHOP2 as the Reporter | Ubiquitin carboxyl-terminal hydrolase 2 (Homo sapiens), O75604 | USP2 core, Ub-CHOP2 coupled fluorogenic reporter, 485/531 | Potency, µM (titrated, usually from 38.3 µM), for inactives: top-dose activity change, negative = inhibition, actives largely listed as inhibitors | 330,000 compounds, 0.01% hits | AID 463254, 2010;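 note: plate controls were DMSO wells for no effect and full inhibition by NEM control for full effect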
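Deubiquitinase activity read as fluorescence (485/531 nm) after Ub-CHOP2 cleavage activates the enterokinase reporter on its substrate; USP2 core 10nM, Ub-CHOP2 and substrate 25nM each, 30min compound preincubation then 60min RT; data normalized to NEM, curves fitted.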
RGS4 inhibitor: Inhibitors of Regulator of G Protein Signaling (RGS) 4: qHTS; Regulator of G-protein signaling 4 (Homo sapiens), P49798; Potency, µM (highest dose often 114 µM), for the others: at the highest dose activity change, negative = inhibition, actives largely listed as inhibitors; Transcreener GDP fluorescence polarization, RGS4-accelerated GTP hydrolysis; 390,000 compounds, 0.039% hits; note: nearly all actives have a fitted effect of over 75% in size
Target sequence (P49798 whole entry, looked up): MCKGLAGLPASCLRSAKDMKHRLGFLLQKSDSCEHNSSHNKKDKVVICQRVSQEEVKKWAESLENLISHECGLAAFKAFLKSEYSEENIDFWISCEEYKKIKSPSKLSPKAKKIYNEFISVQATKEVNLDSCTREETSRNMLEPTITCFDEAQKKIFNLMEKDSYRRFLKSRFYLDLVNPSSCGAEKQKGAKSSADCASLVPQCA
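MLSMR compounds (23 nl, pin-transferred) preincubated 10 min at room temperature with a 500nM (2x) first reagent, then RGS4 at 900nM (2x) plus Transcreener GDP mix added; fluorescence polarization (620/688 nm) read before and after 90 min at 30 °C.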
* hit, by the source's call; ? = inconclusive; nt = no result shown; [ ] = dose if it differs, or a comment. Only some compounds are listed: those with a hit (about 1% of all), similar ones and a draw of the others. Calls come from the whole dose curve; as a rule, active = well fitted curve in the direction sought with a large enough effect; inconclusive = small, poorly fitted or top-dose-only effect, or another doubt; inactive = no such curve, though single readings can be large; an effect the other way counts as inactive or inconclusive. Unless noted, % is set by controls: 0 for no effect and ±100 for the full control effect; potency is the fitted concentration of half-maximal effect.

SMILES | Eya2 inh | GALK inh | TrxR1 substrate | TrxR1 inh | USP2a inh | RGS4 inhibitor
Cc1ccc(NC(=O)CN(C)C(=O)Cc2ccc(Cl)c(Cl)c2)cc1 | -7% | -2% | -5% | 11% | 0% | -2%
COc1ccc(CN2CC[C@H]3C=CC[C@@H](C(=O)Nc4ccccc4)[C@H]3C2=O)cc1OC | nt | nt | 0% | 3% | nt | nt
CCCCOc1ccc(CC(=O)NOC)cc1 | nt | nt | 7%[0.0914 µM] | 12% | nt | nt
CC(C)Cn1c(C(C)C)nc([N+](=O)[O-])c1S(=O)(=O)c1ccc(F)cc1 | 8% | -2% | 3% | ? | 0% | -1%
COc1cc(CNC2CCCC2)cc(Cl)c1OCc1ccc(F)cc1 | 1% | -1% | -5% | 4% | 0% | 12%
COc1ccc(CNC(=O)COC(=O)/C=C/c2ccco2)cc1 | 8% | 11% | -4% | 28µM* | 1% | -2%[11.4 µM]
COc1ccc2nc3c(cc2c1)Cn1c-3nc2ccccc2c1=O | nt | nt | 51% | 1% | nt | 5%
Cc1ccc(C(=O)NCc2ccco2)cc1S(=O)(=O)Nc1cccc(C)c1C | 7% | 2% | -5% | 79µM* | 0% | -15%
CCCC/C=C1/CCC(CN(C)C)C1=O (stereo not drawn) | nt | nt | 4%[11.4 µM] | 0.63µM* | nt | -15%
O=C(CCN1CCOCC1)c1ccc2c(c1)OCCO2 | 6% | -2% | 7% | 4µM* | -2% | ?
CNCc1ccccc1Sc1ccc(O)c(O)c1 | 4% | 2% | -10% | 32µM* | 1% | -29%
O=C(O)c1ccc2c(=O)n3c(nc2c1)/C(=C/c1ccc(C(F)(F)F)cc1)CC3 | 14% | 4% | 29% | -1% | 1% | 12%
O=C(N[C@@H](Cc1ccccc1)C(=O)N[C@@H](Cc1ccccc1)C(=O)O)OCc1ccccc1 | -24% | nt | 9%[57.1 µM] | 8%[57.1 µM] | -4% | 0%
COc1ccc(C(C)=O)cc1COC(=O)c1ccc2c(c1)OCCO2 | 3% | nt | -4% | 56µM* | -2% | -47%
O=C(Cc1ccc(Cl)cc1)Nc1ccccc1Sc1ccccc1 | 3% | 0% | -10% | -12% | 4% | 11%
COc1cccc(C(Nc2ccccn2)c2oc(CO)cc(=O)c2O)c1 (stereo not drawn) | -14% | -2% | -2% | 71µM* | 5% | -49%[56.9 µM]
O=C(CCS(=O)(=O)c1ccccc1)N(CCCN1CCOCC1)c1nc2c(F)cccc2s1 | -4% | nt | -10% | 3.2µM* | 3% | -7%
O=C(CC(Nc1ccccc1)C(=O)O)c1ccccc1 (stereo not drawn) | 19% | 0% | 2%[11.4 µM] | ? | 3% | -37%
O=C(CCN1CCC(c2ccc(Cl)s2)=N1)c1ccc(Cl)s1 | 11% | nt | 2% | 2.8µM* | 0% | 9%
COCCN(C(=O)CCl)C(C(=O)NC1CCCCC1)c1ccccc1C (stereo not drawn) | -1% | 1% | 3% | 28µM* | 1% | 6%
C=CCN1c2ccccc2C(=O)C(C)S1(=O)=O (stereo not drawn) | -1% | nt | -1% | -7% | 2% | 0%
CCn1c(SCC(=O)NCc2ccco2)nnc1-c1ccncc1 | 0% | 0% | nt | nt | -1% | nt
CCN(Cc1ccccc1)c1ccc(/C=C/c2nccc3ccccc23)cc1 | nt | nt | -2% | 12%[0.0914 µM] | nt | nt
COc1ccc(C(=O)CSc2nnc(-c3ccco3)c(-c3ccco3)n2)cc1 | -3% | 1% | -8% | 8.9µM* | ? | -47%[11.4 µM]
Cn1nc(-c2ccc(F)cc2)nc2c(=O)n(C)c(=O)nc1-2 | nt | nt | 22µM* | 28µM* | nt | -33%
SMILES | Eya2 inh | GALK inh | TrxR1 substrate | TrxR1 inh | USP2a inh | RGS4 inhibitor
Cc1cc(=O)c2c(o1)C(=O)c1occc1C2=O | nt | nt | -11% | 32µM* | nt | ?
Cc1ccc(NCCC(=O)c2cccs2)cc1 | -2% | 3% | 3% | ? | 1% | -1%
CCc1ccc(-c2nc(CS(=O)CC(=O)NC3CCCCCC3)c(C)o2)cc1 (stereo not drawn) | 11% | 6% | 0% | 20µM* | -1% | -16%
CC(=O)c1c(-c2ccccc2)[nH]c2ccccc12 | 1% | 1% | 2%[57.1 µM] | -1%[57.1 µM] | 0% | 19%
O=C(CSc1nnc(NC(=O)C2CC(=O)N(c3ccc(F)cc3)C2)s1)NCc1ccco1 (stereo not drawn) | -1% | 5% | 7% | 32µM* | -2% | ?
O=C(Nc1ccc2c(c1)CCC2)c1cnn2c1NC(=C1CC1)C=C2C(F)F | nt | nt | -7% | -1% | nt | 25%
O=[N+]([O-])c1ccc(Sc2cccc[n+]2[O-])c2nonc12 | -1% | 2% | -1%[57.1 µM] | 1.6µM* | 8% | -117%
O=[N+]([O-])c1c(Nc2ccc(O)cc2)cc(N2CCOCC2)c2nonc12 | -3% | 1% | -2% | 2% | 0% | -11%
CN(CC(=O)Nc1ccc(N2CCOCC2)cc1)Cc1c(O)ccc2ccccc12 | -9% | -3% | 13%[57.1 µM] | 4µM* | 3% | ?
CCN(CC)c1ccc(/C=C/c2ccccn2)cc1 | nt | nt | -30% | ? | nt | nt
COc1c2occc2c(OC)c2c(=O)cc(C)oc12 | -1% | -2% | -7% | 6% | 6% | 16%
Cc1cc(F)ccc1S(=O)(=O)NCC(c1ccco1)S(=O)(=O)c1cccs1 (stereo not drawn) | nt | nt | 6%[57.1 µM] | 1.1µM* | nt | -47%
COc1cccc(NS(=O)(=O)c2ccc3c(c2)C2C=CCC2C(c2ccc(C(=O)O)cc2)N3)c1 (stereo not drawn) | 7% | -5% | -10% | 40µM* | -11% | ?
C=C1C(=O)C=C2CN(C(=O)c3ccccc3)[C@@](Cc3ccc(F)cc3)(C(=O)OC)[C@@H]12 | 7% | nt | -4% | 8.9µM* | 1% | ?
CC(C)(C)n1ncc2c(=O)n(Cc3ccc(SC(F)(F)F)cc3)cnc21 | nt | nt | -14% | 7% | nt | nt
COc1cc(N(C)C)c(OC)cc1/C=C/c1ccnc2ccccc12 | nt | nt | 0% | 22%[0.0914 µM] | nt | nt
Clc1ccc[n+](CCCCC[n+]2cccc(Cl)c2)c1 | nt | nt | -2% | ? | nt | nt
CCCCCC(=O)Nc1cccc(C2=NOC3(C2)C[C@H](C(N)=O)N(C(=O)COc2ccc(Cl)cc2)C3)c1 (stereo partly drawn) | -9% | 4% | -12% | 4% | 4% | -2%
